Measured values from PubChem BioAssay.
Results filed as inconclusive are left out. Calls of active or inactive are those of the source.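 Rule for the calls, unless noted: active = cell viability at or below a set limit in both duplicate runs, the limit being the all-compound median minus 4 SD (cut at about 23% in these data, passing the limit was not always enough); inconclusive = no clear call, values can overlap the other calls; inactive = the rest.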

Legend:
[1] = reducers of endogenous Her2 protein level, primary screen, SKBR3 breast tumor cells, AlphaScreen, ATP viability (AID 461;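 active = Her2 level under about 52% in both replicate screens, with viability over 70% of control, limit read from the data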;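 for Her2 level: lower value means less Her2 protein in the cells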;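 for viability: percent of carrier control wells set as 100% viability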); settings: 18-24 h, measured here: SKBR3 viability, ATP luminescence, at 10 µM
[2] = biological target: Receptor tyrosine-protein kinase erbB-2 (Homo sapiens) (UniProt P04626); test: as above; settings: 18-24 h, at 10 µM, stronger effect = lower value
[3] = SK-BR-3 cell growth inhibitors, pilot screen, 24 h, human (AID 572;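 active = viability at or below 10% of carrier control in both of two separate runs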;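 note: compound exposure lasted between 18 and 24 h rather than exactly 24 h; 100% = carrier-treated control wells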); settings: SK-BR-3 viability, CellTiter-Glo luminescence, at 10 µM, stronger effect = lower value
[4] = HUVEC growth inhibition – cell-based, human, primary screen (AID 575;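 active = viability at or below 30% in both replicate assays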;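 note: 100% = median of untreated cell wells with 0.1% DMSO on each plate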); settings: HUVEC proliferation, CellTiter-Glo luminescence, 72 h; at 10 µM; stronger effect = lower value
[5] = growth inhibitors of H69AR lung tumor, primary screen, human, duplicate replicates (AID 580;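 active = viability at or under a set limit in both replicates, limit being median viability minus 3 SD, cut at about 48% in these data, passing the limit was not always enough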;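 note: 100% = mean luminescence of untreated wells and 0% = no signal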); settings: H69AR lung tumor cells viability, ATP luminescence, 72 h; at 10 µM; stronger effect = lower value
[6] = reversal of MRP1-mediated doxorubicin resistance, pilot screen, H69AR cells, doxorubicin co-treatment (AID 601;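 active = viability loss from added drug above about 55%, and viability with drug at most 40%, in both replicates, limit read from the data, passing the limit was not always enough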); settings: CellTiter-Glo, 72 h, at 10 µM; for differential viability (reversal): stronger effect = higher value
[7] = 384-well plate pilot, post-Golgi transport modulator project, inhibition of yeast transport mutant growth (AID 636; in the data active = inhibition above about 31%); settings: absorbance 615 nm, about 18 h, stronger effect = higher value
[8] = growth suppression of yeast trafficking mutant, preliminary HTS, modulators of trafficking downstream of Golgi apparatus project, 1536-format plate, OD 615 nm (AID 637; in the data active = inhibition above about 30%); settings: yeast transport mutant growth, absorbance 615 nm, 18 h; stronger effect = higher value
[9] = OD615 S. cerevisiae growth inhibition, permissive medium, pilot counter-assay, permissive growth control for S. cerevisiae lifespan shortening project (AID 705;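 active = growth inhibition above 25% in both replicates, a cutoff set 3 SD above the mean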); settings: OD615, 24 h, at 10 µM, stronger effect = higher value
[10] = Restrictive medium S. cerevisiae growth inhibition, OD615, pilot screen of yeast lifespan reduction project, restrictive growth control (AID 706;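 active = growth inhibition above a set limit, 3 SD over mean compound inhibition, in both replicates, cut at about 43% in these data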;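 note: modified DeaD lifespan yeast strain shifted to restrictive glucose medium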); settings: OD615, 48 h, at 10 µM, stronger effect = higher value
[11] = viability gain of MRP-1-high H69AR cells under doxorubicin, pilot screen, MRP-1 activator project, CellTiter-Glo, duplicate (AID 807;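 active = viability increase at or above a cutoff of the median across tested compounds plus 3 SD, cut at about 8.5% in these data, passing the limit was not always enough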;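 note: compound pretreatment 18-22 h then 72 h combined with doxorubicin; 0% = doxorubicin alone and 100% = vehicle without doxorubicin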); settings: H69AR viability with doxorubicin, CellTiter-Glo luminescence; at 10 µM; stronger effect = higher value
[12] = growth suppression of beta-catenin knockout HCT116, pilot screen, human colon tumor cells (AID 823); settings: CellTiter-Glo, 60 h, at 10 µM, stronger effect = lower value;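 note: 0% = wells killed by 20 µM Hyamine and 100% = untreated DMSO cell wells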
[13] = growth suppression of PTEN-deleted HCT116, pilot screen, cell-based, HCT116 clonal line, CellTiter-Glo (AID 824;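 active = viability at or below 27.92% in each of two runs, the all-compound median minus 4 SD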;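 note: 0% = 20 µM Hyamine control and 100% = vehicle cell control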); settings: 60 h, at 10 µM, stronger effect = lower value
[14] = inhibitors of the yeast RAM network, pilot screen, dse1pr::URA3 reporter, 5-FOA selection (AID 869;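 active = inhibition over a set limit, the all-compound mean plus 3 SD, in both replicate runs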;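 note: 0% = DMSO wells with no growth and 100% = 10 µM 1-NA-PP1 with full growth; RAM network block rescues cells from 5-FOA so hits raise OD615 growth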); settings: S. cerevisiae dse1pr::URA3 5-FOA growth, OD615, 2 d; at 10 µM; stronger effect = higher value; strain carries analog-sensitive mutant Cbk1 kinase
[15] = RAM signaling pathway blockade in yeast – S. cerevisiae, Pdr1DBD-CYC8 efflux-inhibited sensitized strain, primary screen (AID 1298;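 active = RAM network inhibition above 8.4% in each of two replicates, 3 SD over the compound average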;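 note: 0% = DMSO untreated cells without growth and 100% = 10 µM 1-NA-PP1 full growth; higher means more yeast growth rescued from 5-FOA killing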); settings: S. cerevisiae cbk1-as DSE1-URA3 strain, 5-FOA growth OD615, 2 d; at 50 µM; stronger effect = higher value
[16] = H69AR cells + 2 uM doxorubicin, measured here: viability with 2 uM doxorubicin, stronger effect = lower value
[17] = H69AR cells, compound alone cytotoxicity

Chain of Receptor tyrosine-protein kinase erbB-2 (Homo sapiens) (P04626 whole entry, looked up): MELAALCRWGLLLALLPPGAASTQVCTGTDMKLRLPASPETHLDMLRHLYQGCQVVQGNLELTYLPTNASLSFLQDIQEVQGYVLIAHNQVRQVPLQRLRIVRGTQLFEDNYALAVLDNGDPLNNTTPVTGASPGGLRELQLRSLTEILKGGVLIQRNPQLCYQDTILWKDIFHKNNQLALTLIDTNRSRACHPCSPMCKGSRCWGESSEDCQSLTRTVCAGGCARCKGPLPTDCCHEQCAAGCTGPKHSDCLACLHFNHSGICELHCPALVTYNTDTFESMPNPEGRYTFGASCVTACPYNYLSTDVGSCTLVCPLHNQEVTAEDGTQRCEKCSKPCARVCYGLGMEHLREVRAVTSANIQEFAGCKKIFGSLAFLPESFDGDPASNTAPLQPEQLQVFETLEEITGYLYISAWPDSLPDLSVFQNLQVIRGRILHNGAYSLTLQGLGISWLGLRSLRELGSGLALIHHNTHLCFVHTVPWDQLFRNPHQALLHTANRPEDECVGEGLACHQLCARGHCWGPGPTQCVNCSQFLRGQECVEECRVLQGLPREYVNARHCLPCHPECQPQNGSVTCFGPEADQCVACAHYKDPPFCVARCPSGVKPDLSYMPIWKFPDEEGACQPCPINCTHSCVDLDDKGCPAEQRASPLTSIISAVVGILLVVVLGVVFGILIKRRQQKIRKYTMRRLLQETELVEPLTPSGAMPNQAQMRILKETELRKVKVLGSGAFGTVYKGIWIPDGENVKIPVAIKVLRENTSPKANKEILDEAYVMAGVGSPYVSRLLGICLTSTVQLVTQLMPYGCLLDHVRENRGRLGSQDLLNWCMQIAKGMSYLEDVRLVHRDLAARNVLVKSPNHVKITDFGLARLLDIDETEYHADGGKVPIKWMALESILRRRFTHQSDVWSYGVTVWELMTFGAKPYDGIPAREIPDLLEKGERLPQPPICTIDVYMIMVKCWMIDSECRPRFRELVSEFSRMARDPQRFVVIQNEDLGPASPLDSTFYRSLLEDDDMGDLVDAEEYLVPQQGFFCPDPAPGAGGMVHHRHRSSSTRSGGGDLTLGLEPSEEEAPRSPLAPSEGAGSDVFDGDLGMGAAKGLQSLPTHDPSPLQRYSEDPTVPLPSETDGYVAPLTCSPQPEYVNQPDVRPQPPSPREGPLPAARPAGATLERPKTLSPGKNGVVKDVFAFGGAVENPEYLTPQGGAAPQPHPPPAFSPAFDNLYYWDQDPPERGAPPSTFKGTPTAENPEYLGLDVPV

Compound	viability [1]	Her2 level [2]	viability [3]	viability [4]	viability [5]	differential viability (reversal) ([6]; H69AR cells + 2 uM doxorubicin)	viability [6, 16]	viability [6, 17]	inhibition [7]	inhibition [8]	growth inhibition [9]	growth inhibition [10]	viability increase [11]	viability [12]	viability [13]	inhibition [14]	RAM network inhibition [15]
Cc1nn(-c2ccc(F)cc2)c2c1cc(C#N)c1nc3ccccc3n12	102%	81% (inactive)	102% (inactive)	56.2% (inactive)	86.3% (inactive)	5.42% (inactive)	80.9%	86.3%	-2.89% (inactive)	-2.67% (inactive)	1.38% (inactive)	8.66% (inactive)	-1.92% (inactive)	95.9% (inactive)	93.5% (inactive)	0.36% (inactive)	6.61% (inactive)
CC1CCCCN1CCNC(=O)C1CCN(S(=O)(=O)c2cccc3cccnc23)CC1 (stereo not given)	97%	96.5% (inactive)	97% (inactive)	112% (inactive)	100% (inactive)	4.43% (inactive)	95.8%	100%	-2.53% (inactive)	-2.46% (inactive)	8.94% (inactive)	-2.71% (inactive)	-3.57% (inactive)	101% (inactive)	97.9% (inactive)	2.46% (inactive)	6.99% (inactive)
CC1CCN(C(=O)CSCC(=O)Nc2nc(-c3cccs3)cs2)CC1	86%	80.5% (inactive)	86% (inactive)	67% (inactive)	91.1% (inactive)	4.54% (inactive)	86.6%	91.1%	-1.33% (inactive)	-1.15% (inactive)	1.36% (inactive)	-5.56% (inactive)	-4.14% (inactive)	100% (inactive)	92.1% (inactive)	0.24% (inactive)	-0.16% (inactive)
CCCSc1nnc(N2C(=O)CC(c3ccsc3)C3=C2CCCC3=O)s1 (stereo not given)	92.5%	100% (inactive)	92.5% (inactive)	93.8% (inactive)	92.7% (inactive)	0.73% (inactive)	91.9%	92.7%	-5.87% (inactive)	-4.5% (inactive)	-3.18% (inactive)	-7.41% (inactive)	-0.83% (inactive)	99.4% (inactive)	89.6% (inactive)	0.25% (inactive)	7.67% (inactive)
COc1ccc(N2CCN(C(=O)c3c(-c4ccccc4)noc3C)CC2)cc1	91.5%	108% (inactive)	91.5% (inactive)	94.4% (inactive)	88.1% (inactive)	-4.69% (inactive)	92.8%	88.1%	0.51% (inactive)	4% (inactive)	-9.57% (inactive)	-10.4% (inactive)	-2.79% (inactive)	94.4% (inactive)	90.3% (inactive)	0.795% (inactive)	4.5% (inactive)
COc1ccc(NC(=O)CN(c2ccc(C(C)C)cc2)S(=O)(=O)c2c(C)noc2C)cc1OC	90.5%	99% (inactive)	90.5% (inactive)	58.7% (inactive)	84.9% (inactive)	-6.37% (inactive)	91.3%	84.9%	1.41% (inactive)	-2.17% (inactive)	-14.5% (inactive)	-5.8% (inactive)	-3.99% (inactive)	94.5% (inactive)	90.8% (inactive)	3.67% (inactive)	3.37% (inactive)
O=C(CCCn1c(=O)c2sccc2n(Cc2cc(=O)n3ccccc3n2)c1=O)NCc1ccco1	82.5%	126% (inactive)	82.5% (inactive)	87.7% (inactive)	77% (inactive)	-2.97% (inactive)	80%	77%	3.59% (inactive)	-4.33% (inactive)	-9.24% (inactive)	-2.77% (inactive)	-1.87% (inactive)	91.3% (inactive)	99.3% (inactive)	-0.225% (inactive)	0.21% (inactive)
COc1ccc(NC(=O)c2cnc3n(c2=O)CCS3)cc1OC	112%	106% (inactive)	112% (inactive)	88.2% (inactive)	95.7% (inactive)	11.8% (inactive)	83.9%	95.7%	-3.07% (inactive)	-4.59% (inactive)	-14.6% (inactive)	-5.98% (inactive)	1.5% (inactive)	109% (inactive)	103% (inactive)	2.45% (inactive)	7.24% (inactive)
CC1(C)CC(=O)C2=C(C1)NC(=O)CC2c1ccc(N(CCC#N)CCC#N)cc1 (stereo not given)	101%	120% (inactive)	101% (inactive)	101% (inactive)	110% (inactive)	23.6% (inactive)	86.6%	110%	-5.68% (inactive)	-1.8% (inactive)	-9.4% (inactive)	-8.29% (inactive)	0.18% (inactive)	91.5% (inactive)	100% (inactive)	1.41% (inactive)	1.8% (inactive)
CC1NC2(C(=O)N(Cc3ccccc3)c3ccccc32)C2C(=O)N(c3ccccc3)C(=O)C12 (stereo not given)	120%	100% (inactive)	120% (inactive)	95.5% (inactive)	93.5% (inactive)	0.575% (inactive)	92.9%	93.5%	-4.13% (inactive)	1% (inactive)	-5.06% (inactive)	-14.4% (inactive)	1.77% (inactive)	97.1% (inactive)	104% (inactive)	0.29% (inactive)	3.53% (inactive)
